# Measured values from the supplement of paper PMC12067093, “Discovery and optimisation of a covalent ligand for TRIM25 and its application to targeted protein ubiquitination” (Chemical Science, 2025).
# The full data set covers some 21,000 targets. This sample favours those with the largest changes.
# Molecular target: WDR43_Q15061_158_HIVEWNVQTCK (UniProt Q15061)
# Assay: probe-labelled cysteine peptide fold change vs DMSO (competition) (log2 fold change); higher = less target engagement (more negative = stronger competition)
# Settings: THP-1, incubation time: 4 h
# 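Also: competitive profiling in live THP-1 cells: cysteine peptides tagged with an iodoacetamide desthiobiotin (IA-DTB) probe, intensity after compound treatment relative to DMSO-treated cells.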
# Chain of WDR43_Q15061_158_HIVEWNVQTCK (Q15061 whole entry, looked up): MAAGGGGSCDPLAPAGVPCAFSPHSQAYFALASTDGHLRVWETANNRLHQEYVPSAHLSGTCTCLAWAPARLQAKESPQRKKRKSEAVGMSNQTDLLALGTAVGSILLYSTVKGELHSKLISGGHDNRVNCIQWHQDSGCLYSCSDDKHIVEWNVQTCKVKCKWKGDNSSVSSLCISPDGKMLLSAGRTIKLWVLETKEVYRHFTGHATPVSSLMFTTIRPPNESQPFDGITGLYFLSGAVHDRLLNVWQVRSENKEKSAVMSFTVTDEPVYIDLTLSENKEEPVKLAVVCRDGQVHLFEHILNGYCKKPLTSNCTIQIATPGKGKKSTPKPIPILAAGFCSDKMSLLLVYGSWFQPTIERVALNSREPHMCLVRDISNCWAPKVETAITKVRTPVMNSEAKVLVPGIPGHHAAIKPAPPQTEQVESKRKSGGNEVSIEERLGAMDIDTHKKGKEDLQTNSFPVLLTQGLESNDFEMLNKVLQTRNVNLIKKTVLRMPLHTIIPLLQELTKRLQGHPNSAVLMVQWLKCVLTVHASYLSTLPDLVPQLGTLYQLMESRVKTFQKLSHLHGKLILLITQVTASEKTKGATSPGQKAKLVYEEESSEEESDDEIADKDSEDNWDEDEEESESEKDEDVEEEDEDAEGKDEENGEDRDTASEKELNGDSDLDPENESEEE
structure (smiles),measurement,setting,value
Cc1cc(C(=O)N2CCCN(C(=O)CCl)CC2)ccc1-c1ccccc1 [compound 10],probe-labelled cysteine peptide fold change,10 µM,-0.0124
same,probe-labelled cysteine peptide fold change,50 µM,-0.0233
